Experimental data: the supplement of paper PMC11732987, “Enantioselective OTUD7B fragment discovery through chemoproteomics screening and high-throughput optimisation” (Communications Chemistry, 2025)
A number with no mark means an inactive call.

How the values were obtained:
Test in all cases: log2 ratio of Biotin-Ahx-Ub-VS probe labelling (fragment/DMSO); higher = less target engagement (more negative = stronger competition), active = hit call of the paper (q ≤ 0.05, log2 ratio ≤ -1)
Details in all cases: compound concentration: 200 uM; treatment time: 3 h
UniProt O00507 = molecular target: UniProt O00507
Sequence of UniProt O00507 (O00507 whole entry, the tested form may be a part): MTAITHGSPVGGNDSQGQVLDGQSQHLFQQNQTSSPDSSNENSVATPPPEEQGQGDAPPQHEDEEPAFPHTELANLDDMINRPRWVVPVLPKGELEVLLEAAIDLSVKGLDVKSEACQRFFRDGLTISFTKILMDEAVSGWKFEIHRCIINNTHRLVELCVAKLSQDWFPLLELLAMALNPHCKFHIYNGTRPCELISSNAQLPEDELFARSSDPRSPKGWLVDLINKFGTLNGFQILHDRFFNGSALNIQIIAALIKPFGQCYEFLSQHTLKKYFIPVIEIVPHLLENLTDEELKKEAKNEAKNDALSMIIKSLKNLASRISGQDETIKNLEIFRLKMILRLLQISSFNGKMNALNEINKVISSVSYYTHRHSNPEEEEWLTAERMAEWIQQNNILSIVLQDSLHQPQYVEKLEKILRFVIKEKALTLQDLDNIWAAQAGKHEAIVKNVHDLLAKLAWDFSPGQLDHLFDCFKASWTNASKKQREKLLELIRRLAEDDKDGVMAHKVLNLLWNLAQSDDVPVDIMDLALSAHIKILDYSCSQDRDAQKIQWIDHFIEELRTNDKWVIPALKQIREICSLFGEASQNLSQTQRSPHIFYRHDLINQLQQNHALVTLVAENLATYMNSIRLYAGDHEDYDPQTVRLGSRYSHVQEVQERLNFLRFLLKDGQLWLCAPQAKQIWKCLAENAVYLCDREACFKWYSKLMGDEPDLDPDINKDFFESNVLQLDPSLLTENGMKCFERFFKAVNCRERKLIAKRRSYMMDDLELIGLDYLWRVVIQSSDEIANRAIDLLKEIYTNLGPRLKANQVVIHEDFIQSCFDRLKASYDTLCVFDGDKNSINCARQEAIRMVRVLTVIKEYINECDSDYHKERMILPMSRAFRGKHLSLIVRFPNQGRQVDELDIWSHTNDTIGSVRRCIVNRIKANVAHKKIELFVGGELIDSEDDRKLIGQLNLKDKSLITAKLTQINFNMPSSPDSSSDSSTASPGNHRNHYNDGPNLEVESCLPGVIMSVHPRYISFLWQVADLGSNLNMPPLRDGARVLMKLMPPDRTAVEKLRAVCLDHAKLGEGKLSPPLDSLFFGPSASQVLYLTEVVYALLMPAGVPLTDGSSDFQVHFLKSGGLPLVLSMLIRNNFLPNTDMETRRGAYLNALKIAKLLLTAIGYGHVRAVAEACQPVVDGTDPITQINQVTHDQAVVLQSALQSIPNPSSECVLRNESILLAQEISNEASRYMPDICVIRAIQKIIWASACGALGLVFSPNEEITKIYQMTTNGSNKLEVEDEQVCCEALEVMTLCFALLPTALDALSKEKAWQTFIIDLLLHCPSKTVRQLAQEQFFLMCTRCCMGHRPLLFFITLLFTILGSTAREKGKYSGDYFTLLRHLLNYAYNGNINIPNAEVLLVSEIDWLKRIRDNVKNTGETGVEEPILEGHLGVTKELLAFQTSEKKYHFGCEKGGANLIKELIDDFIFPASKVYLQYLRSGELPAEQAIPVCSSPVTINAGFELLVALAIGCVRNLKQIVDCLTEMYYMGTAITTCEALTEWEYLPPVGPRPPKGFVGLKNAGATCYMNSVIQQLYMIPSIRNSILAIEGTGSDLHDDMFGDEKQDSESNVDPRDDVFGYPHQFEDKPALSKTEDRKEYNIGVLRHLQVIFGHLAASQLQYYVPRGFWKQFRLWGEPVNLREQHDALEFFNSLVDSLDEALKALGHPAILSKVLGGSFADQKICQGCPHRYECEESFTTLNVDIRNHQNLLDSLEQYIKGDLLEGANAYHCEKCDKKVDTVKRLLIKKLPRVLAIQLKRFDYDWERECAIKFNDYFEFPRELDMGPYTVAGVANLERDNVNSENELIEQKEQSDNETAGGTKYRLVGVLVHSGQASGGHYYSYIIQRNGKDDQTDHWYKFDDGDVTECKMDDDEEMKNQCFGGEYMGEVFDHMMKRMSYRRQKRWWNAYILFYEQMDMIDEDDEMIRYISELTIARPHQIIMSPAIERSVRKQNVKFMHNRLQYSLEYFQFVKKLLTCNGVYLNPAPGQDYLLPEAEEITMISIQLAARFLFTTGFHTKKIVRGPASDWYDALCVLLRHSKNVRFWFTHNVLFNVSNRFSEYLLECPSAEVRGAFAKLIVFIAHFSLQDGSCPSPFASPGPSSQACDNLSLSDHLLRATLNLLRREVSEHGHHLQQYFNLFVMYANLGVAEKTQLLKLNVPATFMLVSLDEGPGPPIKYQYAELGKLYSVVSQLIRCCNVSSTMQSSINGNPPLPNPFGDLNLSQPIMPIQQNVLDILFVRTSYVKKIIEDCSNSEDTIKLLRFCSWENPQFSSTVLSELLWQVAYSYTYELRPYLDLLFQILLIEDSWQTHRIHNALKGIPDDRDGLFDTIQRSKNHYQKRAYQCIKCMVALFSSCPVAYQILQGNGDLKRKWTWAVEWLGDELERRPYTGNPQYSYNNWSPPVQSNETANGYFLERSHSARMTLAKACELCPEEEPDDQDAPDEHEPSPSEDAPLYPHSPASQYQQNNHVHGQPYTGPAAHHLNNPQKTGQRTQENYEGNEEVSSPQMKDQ
How it was run: (§1)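 Average log2 ratios of fragment over vehicle were obtained by unpaired t-test from global-median-normalised Spectronaut label-free quantities. Proteins with ≥2 unique peptides were included. HEK293T lysate (495 µg per sample) was treated in triplicate with fragment at 200 µM or vehicle for 3 h, then with Biotin-Ahx-Ub-VS at 0.5 µM final for 1 h, and labelled DUBs were NeutrAvidin-enriched and run by diaPASEF LC-MS/MS.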

UniProt P51784 = molecular target: UniProt P51784
Sequence of UniProt P51784 (P51784 whole entry): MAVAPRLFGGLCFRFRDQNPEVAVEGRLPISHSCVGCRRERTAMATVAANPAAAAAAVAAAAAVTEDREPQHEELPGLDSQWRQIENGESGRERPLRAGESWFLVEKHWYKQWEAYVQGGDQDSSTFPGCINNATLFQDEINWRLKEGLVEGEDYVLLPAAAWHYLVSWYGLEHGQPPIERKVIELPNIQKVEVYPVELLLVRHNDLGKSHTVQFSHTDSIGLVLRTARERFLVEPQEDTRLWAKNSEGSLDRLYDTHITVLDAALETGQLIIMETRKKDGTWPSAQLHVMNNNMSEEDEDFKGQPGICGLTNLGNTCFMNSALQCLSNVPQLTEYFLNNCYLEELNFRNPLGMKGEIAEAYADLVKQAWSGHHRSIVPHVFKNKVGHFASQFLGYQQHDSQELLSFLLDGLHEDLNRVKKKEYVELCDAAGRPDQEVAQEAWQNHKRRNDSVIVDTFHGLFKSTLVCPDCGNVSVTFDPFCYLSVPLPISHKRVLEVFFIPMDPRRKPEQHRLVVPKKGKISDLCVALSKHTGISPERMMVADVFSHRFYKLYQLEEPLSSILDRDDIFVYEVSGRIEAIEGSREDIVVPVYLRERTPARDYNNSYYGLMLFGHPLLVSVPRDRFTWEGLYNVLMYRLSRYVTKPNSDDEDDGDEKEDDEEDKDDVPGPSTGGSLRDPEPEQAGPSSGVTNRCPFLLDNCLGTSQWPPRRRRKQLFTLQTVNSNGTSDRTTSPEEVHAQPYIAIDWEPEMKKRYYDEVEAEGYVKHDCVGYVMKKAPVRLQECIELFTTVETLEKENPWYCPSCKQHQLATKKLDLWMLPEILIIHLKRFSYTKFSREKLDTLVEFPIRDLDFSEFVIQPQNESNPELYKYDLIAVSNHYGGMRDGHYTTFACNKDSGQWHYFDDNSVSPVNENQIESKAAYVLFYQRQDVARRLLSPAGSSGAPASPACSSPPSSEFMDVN
How it was run: as §1

UniProt Q5T2D3 = molecular target: T1, UniProt Q5T2D3
T1 sequence (whole entry): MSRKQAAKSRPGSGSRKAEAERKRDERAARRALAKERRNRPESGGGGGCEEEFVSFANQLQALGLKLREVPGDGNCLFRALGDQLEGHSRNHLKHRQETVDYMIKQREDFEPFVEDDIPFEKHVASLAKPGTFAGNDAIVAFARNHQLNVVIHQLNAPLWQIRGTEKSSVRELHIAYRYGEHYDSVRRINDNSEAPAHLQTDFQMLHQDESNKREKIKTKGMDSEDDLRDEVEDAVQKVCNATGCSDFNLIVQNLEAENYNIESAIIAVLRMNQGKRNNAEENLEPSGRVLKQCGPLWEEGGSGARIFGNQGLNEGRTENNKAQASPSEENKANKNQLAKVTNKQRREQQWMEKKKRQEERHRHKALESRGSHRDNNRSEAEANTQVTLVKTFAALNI
How it was run: as §1

UniProt Q8TE49 = molecular target: T2, UniProt Q8TE49
T2 sequence (whole entry): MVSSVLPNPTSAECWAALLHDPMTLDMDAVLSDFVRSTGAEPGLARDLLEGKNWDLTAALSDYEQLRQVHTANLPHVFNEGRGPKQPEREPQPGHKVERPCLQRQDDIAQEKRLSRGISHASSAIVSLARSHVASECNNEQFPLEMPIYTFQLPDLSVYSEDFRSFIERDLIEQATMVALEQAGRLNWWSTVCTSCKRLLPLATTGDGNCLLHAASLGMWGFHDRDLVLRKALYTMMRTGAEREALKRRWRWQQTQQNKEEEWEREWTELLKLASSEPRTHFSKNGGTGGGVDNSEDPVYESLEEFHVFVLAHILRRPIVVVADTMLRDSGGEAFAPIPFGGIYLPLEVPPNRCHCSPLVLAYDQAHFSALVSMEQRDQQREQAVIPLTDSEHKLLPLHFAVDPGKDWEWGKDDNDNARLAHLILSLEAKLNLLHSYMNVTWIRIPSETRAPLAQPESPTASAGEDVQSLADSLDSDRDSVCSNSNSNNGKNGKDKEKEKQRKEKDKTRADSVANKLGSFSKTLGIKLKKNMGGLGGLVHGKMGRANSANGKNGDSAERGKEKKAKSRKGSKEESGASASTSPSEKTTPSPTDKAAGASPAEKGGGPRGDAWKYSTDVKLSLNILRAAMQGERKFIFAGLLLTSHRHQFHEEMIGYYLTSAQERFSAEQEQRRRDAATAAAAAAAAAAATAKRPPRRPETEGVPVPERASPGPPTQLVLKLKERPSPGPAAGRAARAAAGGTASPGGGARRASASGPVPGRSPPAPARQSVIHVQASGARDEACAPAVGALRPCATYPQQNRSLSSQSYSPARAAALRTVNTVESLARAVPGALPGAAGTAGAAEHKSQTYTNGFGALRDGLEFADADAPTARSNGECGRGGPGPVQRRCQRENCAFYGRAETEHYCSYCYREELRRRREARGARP
How it was run: as §1

UniProt Q9P2H5 = molecular target: T3, UniProt Q9P2H5
T3 sequence (whole entry): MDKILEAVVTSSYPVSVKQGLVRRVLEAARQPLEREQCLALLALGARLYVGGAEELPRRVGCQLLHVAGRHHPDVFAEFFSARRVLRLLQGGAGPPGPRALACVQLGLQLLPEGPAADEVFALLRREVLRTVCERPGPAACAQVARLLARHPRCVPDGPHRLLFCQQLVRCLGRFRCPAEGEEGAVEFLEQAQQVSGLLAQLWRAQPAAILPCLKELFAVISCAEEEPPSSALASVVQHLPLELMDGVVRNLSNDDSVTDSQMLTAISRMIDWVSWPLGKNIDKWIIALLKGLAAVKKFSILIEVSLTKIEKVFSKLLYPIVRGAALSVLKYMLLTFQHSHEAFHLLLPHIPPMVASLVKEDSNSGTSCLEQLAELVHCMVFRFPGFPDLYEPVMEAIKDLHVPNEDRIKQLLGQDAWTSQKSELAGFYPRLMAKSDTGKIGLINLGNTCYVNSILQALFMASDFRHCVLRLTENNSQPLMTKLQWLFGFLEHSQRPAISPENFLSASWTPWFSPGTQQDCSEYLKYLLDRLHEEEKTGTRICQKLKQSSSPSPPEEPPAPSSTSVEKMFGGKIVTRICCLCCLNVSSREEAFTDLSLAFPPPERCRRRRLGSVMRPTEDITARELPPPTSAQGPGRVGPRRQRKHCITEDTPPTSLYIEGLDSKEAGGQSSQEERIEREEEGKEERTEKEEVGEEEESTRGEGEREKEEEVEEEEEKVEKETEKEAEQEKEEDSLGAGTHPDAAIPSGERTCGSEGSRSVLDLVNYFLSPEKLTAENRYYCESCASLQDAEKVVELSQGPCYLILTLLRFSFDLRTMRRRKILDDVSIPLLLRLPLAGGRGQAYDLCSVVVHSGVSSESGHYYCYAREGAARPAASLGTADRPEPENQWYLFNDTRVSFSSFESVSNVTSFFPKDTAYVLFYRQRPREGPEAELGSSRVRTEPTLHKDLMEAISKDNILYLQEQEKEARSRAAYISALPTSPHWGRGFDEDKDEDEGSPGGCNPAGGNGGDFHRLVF
How it was run: as §1

UniProt Q9UGI0 = molecular target: T4, UniProt Q9UGI0
T4 sequence (whole entry): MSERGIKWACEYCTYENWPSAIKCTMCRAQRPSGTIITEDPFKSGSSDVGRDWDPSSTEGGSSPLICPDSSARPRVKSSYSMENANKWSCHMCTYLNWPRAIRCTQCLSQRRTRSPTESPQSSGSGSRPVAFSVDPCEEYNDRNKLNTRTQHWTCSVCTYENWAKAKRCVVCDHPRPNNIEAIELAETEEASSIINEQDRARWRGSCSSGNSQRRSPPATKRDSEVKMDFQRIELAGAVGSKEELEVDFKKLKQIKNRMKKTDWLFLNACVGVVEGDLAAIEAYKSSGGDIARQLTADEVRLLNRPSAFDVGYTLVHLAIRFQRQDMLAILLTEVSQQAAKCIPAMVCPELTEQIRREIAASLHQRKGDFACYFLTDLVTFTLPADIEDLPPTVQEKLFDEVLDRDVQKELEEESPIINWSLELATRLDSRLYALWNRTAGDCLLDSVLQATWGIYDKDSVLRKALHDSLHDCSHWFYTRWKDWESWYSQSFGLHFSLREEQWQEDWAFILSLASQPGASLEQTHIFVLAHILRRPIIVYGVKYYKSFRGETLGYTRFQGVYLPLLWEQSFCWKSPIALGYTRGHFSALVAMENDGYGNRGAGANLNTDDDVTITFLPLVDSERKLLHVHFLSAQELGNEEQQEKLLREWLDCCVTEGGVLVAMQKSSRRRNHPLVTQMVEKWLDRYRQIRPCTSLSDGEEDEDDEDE
How it was run: as §1

YOD1 = molecular target: T5, YOD1 (UniProt Q5VVQ6)
T5 sequence (whole entry): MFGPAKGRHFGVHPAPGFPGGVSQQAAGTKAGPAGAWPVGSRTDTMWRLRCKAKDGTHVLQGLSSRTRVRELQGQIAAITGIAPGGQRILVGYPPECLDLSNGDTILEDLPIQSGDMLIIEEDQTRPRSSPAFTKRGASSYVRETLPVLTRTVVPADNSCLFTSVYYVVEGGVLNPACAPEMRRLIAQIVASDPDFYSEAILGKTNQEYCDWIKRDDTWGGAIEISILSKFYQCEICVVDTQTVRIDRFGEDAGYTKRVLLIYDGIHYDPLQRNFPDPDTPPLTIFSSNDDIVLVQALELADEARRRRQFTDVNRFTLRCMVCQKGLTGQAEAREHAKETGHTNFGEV
How it was run: as §1

| SMILES | log2 ratio of Biotin-Ahx-Ub-VS probe labelling (UniProt O00507) | log2 ratio of Biotin-Ahx-Ub-VS probe labelling (UniProt P51784) | log2 ratio of Biotin-Ahx-Ub-VS probe labelling (UniProt Q5T2D3) | log2 ratio of Biotin-Ahx-Ub-VS probe labelling (UniProt Q8TE49) | log2 ratio of Biotin-Ahx-Ub-VS probe labelling (UniProt Q9P2H5) | log2 ratio of Biotin-Ahx-Ub-VS probe labelling (UniProt Q9UGI0) | log2 ratio of Biotin-Ahx-Ub-VS probe labelling (YOD1) |
| --- | --- | --- | --- | --- | --- | --- | --- |
| O=C(CCl)NC1CCS(=O)(=O)c2ccccc21 (stereo unspecified) | -0.00358 | -0.174 | -0.342 | -1.2 (active) | -0.644 | -0.564 | 0.0479 |
| O=C(CCl)N1CCc2ccccc2C(O)C1 (stereo unspecified) | -0.255 | -0.0328 | -0.418 | -0.836 | 0.153 | -1.86 (active) | -0.325 |
| CCN(Cc1ccc(C#N)cc1F)C(=O)CCl | -0.396 | -0.331 | -0.313 | -0.525 | -0.207 | -1.27 (active) | -0.251 |
| Cl.O=C(CCl)N1CCN(Cc2ccccc2)CC1 | -0.496 | 0.0203 | -0.213 | -0.391 | 0.0502 | -0.536 | -0.381 |
| Cl.O=C(CCl)NCc1cc2c(nc1O)CCCC2 | -0.0624 | 0.0791 | -0.333 | -0.515 | -0.244 | -0.421 | -0.158 |
| Cc1cc(C(=O)NC2CCN(C(=O)CCl)CC2)no1 | -0.438 | -0.169 | -0.252 | -0.394 | 0.0224 | -0.0524 | -0.256 |
| O=C(CCl)Nc1ccccc1C(F)(F)F | -0.463 | -0.127 | -0.319 | -0.411 | 0.0663 | -0.466 | -0.621 |
| N#Cc1ccc(Cl)cc1NC(=O)CCl | -0.451 | 0.0676 | -0.0728 | -0.577 | 0.0403 | -0.441 | 0.0565 |
| Cc1cccn2cc(CCNC(=O)CCl)nc12.Cl | -0.143 | -0.122 | -0.0486 | -0.332 | -0.379 | -0.18 | -0.095 |
| Cc1nnc(C(NC(=O)CCl)c2ccccc2)n1C (stereo unspecified) | 1.12 | 0.68 | 0.343 | 0.469 | 0.372 | 0.693 | 0.747 |
| Cc1noc(C)c1CNC(=O)CCl | -0.346 | -0.582 | -0.715 | -1.28 (active) | -0.835 | -1.01 (active) | -0.752 |
| O=C(CCl)N1CCC(c2nc3ccccc3o2)CC1 | -0.57 | -0.0526 | -0.14 | -0.625 | -0.191 | -0.567 | -0.217 |
| O=C(CCl)NCc1ccc(N2CCOCC2)nc1 | -0.134 | -0.0382 | -0.374 | -0.316 | -0.162 | -0.475 | -0.207 |
| Cl.Cn1nc2c(c1CNC(=O)CCl)CCCC2 | 0.0971 | 0.0528 | -0.274 | -0.529 | -0.23 | -0.319 | -0.144 |
| Cc1c(C#N)c(NC(=O)CCl)n(Cc2ccco2)c1C | -0.255 | -0.349 | -0.169 | -2.48 (active) | -0.304 | -0.313 | -0.0342 |
| O=C(CCl)N1CCCN(C(=O)c2ccc(Cl)cc2)CC1 | -0.381 | -0.139 | -0.134 | -0.265 | -0.166 | -0.84 | -0.417 |
| O=C(CCl)N1CCC(=C(F)CO)C1 | 0.605 | 0.155 | 0.0125 | -0.47 | -0.115 | -0.16 | 0.406 |
| Cl.O=C(CCl)N1CCn2cncc2C1 | -0.138 | -0.251 | -0.246 | -0.433 | -0.128 | -0.182 | -0.133 |
